We go through ten compounds from PubChem BioAssay (NCATS).

Records with an inconclusive call do not appear. Calls of active or inactive are those of the source. Unless noted, how the calls were made is not given here.

The nature of assay [1]: qHTS profiling of the MIPE4 collection as inhibitors of Plasmodium falciparum (3D7) proliferation (AID 743344).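 Further: scaled between DMSO vehicle wells and 0.29 µM artemisinin as full inhibition.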 The note with it: P. falciparum 3D7 in erythrocytes, SYBR Green DNA fluorescence, 72 h; at 28.5 µM unless noted. The method, boiled down:
(§1)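 Erythrocytes infected with P. falciparum (0.3% parasitemia, 2.5% hematocrit) incubated with compounds 72 h at 37 C, 5% CO2. Lysis with saponin/Triton buffer containing SYBR Green I, overnight at room temperature in the dark; DNA fluorescence (485/535 nm) normalised to 0.29 uM artemisinin and DMSO.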

A short description of assay [2]: qHTS profiling of the MIPE4 collection as inhibitors of Plasmodium falciparum (DD2) proliferation (AID 743345). The note with it: P. falciparum Dd2 in erythrocytes, SYBR Green DNA, 72 h; at 28.5 µM unless noted. Put shortly: as §1
The nature of assay [3]: qHTS profiling of the MIPE4 collection as inhibitors of Plasmodium falciparum (DD2) proliferation (Rep 2) (AID 743346). To be noted: P. falciparum Dd2 in erythrocytes, SYBR Green DNA, 72 h; at 28.5 µM unless noted. The method, boiled down:
as §1

Assay [4] can be described thus: qHTS profiling of the MIPE4 collection as inhibitors of Plasmodium falciparum (HB3) proliferation (AID 743347).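 Further: plate controls were DMSO vehicle wells for no effect and artemisinin wells for full effect.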 To be noted: P. falciparum HB3 in erythrocytes, SYBR Green DNA, 72 h; at 28.5 µM unless noted. Put shortly: as §1
Assay [5] can be described thus: High-throughput drug toxicity screening in the BPDCN cell line Gen2.2 (AID 1224824).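 Further: cells exposed to compounds for 48 h before reading.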 The note with it: Gen2.2 BPDCN cells; at 45.8 µM (top of the series) unless noted. Put shortly: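 Seed 500 exponentially growing Gen2.2 cells/well; add compounds by pin tool; incubate 48 h, 37 °C, 5% CO2; add CellTiter-Glo, 15 min RT; read luminescence. % activity vs DMSO (100%) and bortezomib (0%).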

The nature of assay [6]: High-throughput drug toxicity screening in the BPDCN cell line Cal-1 (AID 1224825). The note with it: Cal-1 BPDCN cell viability, qHTS; at 45.8 µM (top of the series) unless noted. The method, boiled down: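 Cal-1 cells, 500 per well in phenol-red-free RPMI with 10% FBS, exposed to compounds for 48 hours at 37C, 5% CO2. Viability read by CellTiter-Glo luminescence; percent activity normalized to DMSO (100%) and 9.2 uM bortezomib final (0%).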

A short description of assay [7]: qHTS assay for measurement of the activity of small molecule inhibitors on Zika virus induced Caspase-3 activity in human iPSC derived neural progenitor cells (hNPCs) (AID 1224857; active means well fitted curve in the direction sought with a large enough effect; an effect the other way counts as inactive or inconclusive; further: % of control where 0% means no effect; nearly all actives have a fitted effect of over 65% in size). The method, boiled down: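 Caspase-3/7 induction by a 6-hour ZIKV infection was quantified with a luminescent Caspase-Glo 3/7 reagent incubated 30 minutes at room temperature. Compounds were preincubated with hNPCs for 1 hour; inhibition was calculated against uninfected and infected control wells.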

Assay [8] is described as follows: qHTS assay for measurement of the activity of small molecule inhibitors on Zika virus induced Caspase-3 activity in human astrocytoma cells (AID 1224859; active means well fitted curve in the direction sought with a large enough effect; an effect the other way counts as inactive or inconclusive;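 further: plate controls were ZIKV-infected untreated cells for no effect and uninfected cells for full effect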). The method, boiled down:
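In SNB-19 cells plated at 250 cells/well and grown 16-20 h, compounds were applied 1 h before ZIKV (2 FFU/cell). Six hours later caspase-3/7 luminescence was recorded.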

The nature of assay [9]: qHTS Screen of the MIPE 4.0 Collection Against Ewings Sarcoma (TC71) (AID 1259253; active means well fitted curve in the direction sought with a large enough effect; an effect the other way counts as inactive or inconclusive; further: potency means the concentration at half of the fitted maximal effect; nearly all actives have a fitted effect of over 40% in size). Put shortly:
(§2)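 Viability screen: 48 h incubation at 37C, 95% humidity, 5% CO2 with serially titrated compound, followed by CellTiter-Glo readout.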

Assay [10] can be described thus: qHTS Screen of the MIPE 4.0 Collection Against Ewings Sarcoma (EW8) (AID 1259255; active means well fitted curve in the direction sought with a large enough effect; an effect the other way counts as inactive or inconclusive; further: nearly all actives have a fitted effect of over 35% in size; further: potency means the concentration at half of the fitted maximal effect;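 on viability: 100% = DMSO-treated cells and 0% = medium-only wells without cells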). The method, boiled down:
as §2

Assay [11] in a line: qHTS Screen of the MIPE 4.0 Collection Against Ewings Sarcoma (TC32) (AID 1259256; active means well fitted curve in the direction sought with a large enough effect; an effect the other way counts as inactive or inconclusive; further: nearly all actives have a fitted effect of over 45% in size; further: potency means the concentration at half of the fitted maximal effect). The method, boiled down:
as §2

A short description of assay [12]: qHTS profiling for inhibitors of Plasmodium falciparum (HB3) proliferation (AID 743324; active means well fitted curve in the direction sought with a large enough effect; an effect the other way counts as inactive or inconclusive;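 further: 100% = DMSO vehicle wells and 0% = artemisinin-treated control wells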). The note with it: Plasmodium falciparum HB3 blood-stage proliferation; at 28.7 µM (top of the series) unless noted. The method, boiled down: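 P. falciparum HB3 grown in erythrocytes (0.3% parasitemia, 2.5% hematocrit final) with compound for 72 h at 37 C, 5% CO2. Parasite DNA detected by SYBR Green after saponin/triton lysis overnight; normalized to 0.29 uM artemisinin and DMSO.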

The nature of assay [13]: qHTS Screen of the MIPE 4.0 Collection Against Ewings Sarcoma (RDES) (AID 1259252; active means well fitted curve in the direction sought with a large enough effect; an effect the other way counts as inactive or inconclusive; further: nearly all actives have a fitted effect of over 35% in size; further: potency means the concentration at half of the fitted maximal effect). Put shortly: as §2
Assay [14] in a line: qHTS assay to identify small molecule inhibitors of chordoma cells - UCH-1 (AID 1259355; active means well fitted curve in the direction sought with a large enough effect; an effect the other way counts as inactive or inconclusive; further: on the % scale 0 is the no-effect control and ±100 the full control effect; nearly all actives have a fitted effect of over 55% in size). The method, boiled down:
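Cells (800/well) were seeded and left overnight at 37 C, 5% CO2, then treated with drugs at 15 concentrations plus a combination mix of auranofin, camptothecin, doxorubicin, rubitecan and topotecan. Viability after 48hr was read by CellTiter-Glo luminescence.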

In turn, `COC(=O)N1CCN(Cc2cccc(NC(=O)Nc3ccc(C)nc3)c2F)CC1` yielded a parasite growth, % of DMSO control in assay [1] of 20.8%. This compound had a parasite growth remaining, % of DMSO control (lower = more inhibition) in assay [2] of 71.8%. The compound also returned a parasite growth, % of control (lower = inhibition) in assay [3] of 41.1%. In addition, the growth, % of control in assay [4] is 29.8%. Also, the cell viability, % of control (lower = more cytotoxic) in assay [5] amounted to 149%. The viability (% of control) in assay [6] was 90.8%. Further, the Potency entry in [7], in [8], in [10] and in assay [11] was “inactive” throughout. In assay [9], the Potency was 8.33 µM (active).
`CN(C)CC[C@H](CSc1ccccc1)Nc1ccc(S(=O)(=O)NC(=O)c2ccc(N3CCN(Cc4ccccc4-c4ccc(Cl)cc4)CC3)cc2)cc1[N+](=O)[O-]` registered a remaining proliferation (% of control), lower = more inhibition in [12] of 41.4%. This compound also registered a parasite growth, % of DMSO control in [1] of 34%. Further, in assay [2], the parasite growth remaining, % of DMSO control (lower = more inhibition) was 61.7%. This compound also yielded a parasite growth, % of control (lower = inhibition) in assay [3] of 31.1%. Besides, the growth, % of control in assay [4] came to 4.32%. Also, in assay [5], the cell viability, % of control (lower = more cytotoxic) is 8.88%. Moreover, the viability (% of control) in assay [6] turned out to be 4.81%. For the same compound, the Potency result in assay [7] and in assay [8] was “inactive” throughout. Further, the Potency in [10] is 16.6 µM (active); in [11], 4.18 µM (active).
As to `Cc1ccc(C2=Nc3ccc(Cl)cc3OC2)cc1`, in [1], the parasite growth, % of DMSO control was determined as 30.3%. In assay [2], this compound registered a parasite growth remaining, % of DMSO control (lower = more inhibition) of 94.3%. The compound further gave a parasite growth, % of control (lower = inhibition) in assay [3] of 26.5%. The compound further returned a growth, % of control in [4] of 55.7%. Also, the cell viability, % of control (lower = more cytotoxic) in assay [5] came out at 73.9%. In [6], this compound yielded a viability (% of control) of 85%. Moreover, the Potency entry in assay [7] was “inactive”. In addition, the Potency in assay [9] is 4.69 µM (active); in assay [10] it was 16.6 µM (active).
In assay [1], `c1ccc(-c2oc3ncnc(NC[C@@H]4CCCO4)c3c2-c2ccccc2)cc1` returned a parasite growth, % of DMSO control of 36.2%. In [2], this compound yielded a parasite growth remaining, % of DMSO control (lower = more inhibition) of 72.4%. Further, the parasite growth, % of control (lower = inhibition) in assay [3] was determined as 41.6%. In addition, in assay [4], the growth, % of control was 19.8%. Also, the cell viability, % of control (lower = more cytotoxic) in assay [5] turned out to be 343%. Further, the viability (% of control) in [6] was found to be 42.1%. In addition, in [7], the Potency result was “inactive”. Moreover, the Potency was 18.7 µM (active) in [10] and 20.9 µM (active) in assay [11].
In turn, `N=C1SC(=Cc2ccc(-c3ccc4c(c3)C(=O)NC4=O)o2)C(=O)N1c1ccc(Br)cc1` registered a parasite growth, % of DMSO control in [1] of 9.09%. In addition, the parasite growth remaining, % of DMSO control (lower = more inhibition) in assay [2] worked out at 21.3%. Further, in assay [3], the parasite growth, % of control (lower = inhibition) stood at 30.9%. The same compound registered a growth, % of control in assay [4] of 9.17%. The cell viability, % of control (lower = more cytotoxic) in assay [5] came to 13.7%. The compound also registered a viability (% of control) in [6] of 35.6%. Further, the Potency entry in assay [7] and in [10] was “inactive” each time. The Potency in assay [9] is 20.9 µM (active); in assay [11], 18.7 µM (active).
Consider `C=CC(=O)Nc1cccc(Sc2nc(Nc3ccc(N4CCN(C)CC4)cc3)ncc2Cl)c1`, for which the parasite growth, % of DMSO control in assay [1] worked out at 4.12%. For the same compound, in [2], the parasite growth remaining, % of DMSO control (lower = more inhibition) turned out to be 10.2%. The compound further yielded a parasite growth, % of control (lower = inhibition) in assay [3] of 6.26%. This compound gave a growth, % of control in assay [4] of 1.99%. Moreover, the cell viability, % of control (lower = more cytotoxic) in [5] came to 8.4%. Moreover, the viability (% of control) in assay [6] turned out to be 2.56%. For the same compound, the Potency result in assay [7] was “inactive”. Moreover, in assay [13], the Potency was 18.7 µM (active).
In assay [1], `CCC[C@@H](NC(=O)[C@@H]1[C@H]2CCC[C@@H]2CN1C(=O)[C@@H](NC(=O)[C@@H](NC(=O)c1cnccn1)C1CCCCC1)C(C)(C)C)C(=O)C(=O)NC1CC1` showed a parasite growth, % of DMSO control of 9.1%. Besides, the parasite growth remaining, % of DMSO control (lower = more inhibition) in assay [2] was determined as 61.2%. This compound showed a parasite growth, % of control (lower = inhibition) in [3] of 19.9%. This compound yielded a growth, % of control in assay [4] of 10.3%. The cell viability, % of control (lower = more cytotoxic) in assay [5] amounted to 48.1%. This compound registered a viability (% of control) in [6] of 63.1%. The Potency result in assay [7] and in assay [13] was “inactive” each time.
On to `CN(C(Cc1ccc(OS(=O)(=O)c2cccc3cnccc23)cc1)C(=O)N1CCN(c2ccccc2)CC1)S(=O)(=O)c1cccc2cnccc12` (centres undefined), for which the parasite growth, % of DMSO control in assay [1] stood at 6.17%. In assay [2], this compound registered a parasite growth remaining, % of DMSO control (lower = more inhibition) of 7.38%. In [3], this compound showed a parasite growth, % of control (lower = inhibition) of 10.8%. Moreover, the cell viability, % of control (lower = more cytotoxic) in [5] is 116%. In assay [6], this compound registered a viability (% of control) of 85.3%. For the same compound, the Potency entry in [7] and in assay [8] was “inactive” in each case. Moreover, the Potency in assay [10] is 14.8 µM (active); in assay [11], 16.6 µM (active).
`COc1c(C)c2c(c(O)c1CC=C(C)CCC(=O)OCCN1CCOCC1)C(=O)OC2`: the parasite growth, % of DMSO control in [1] came out at 16.6%. In addition, the parasite growth remaining, % of DMSO control (lower = more inhibition) in assay [2] was 18.6%. The parasite growth, % of control (lower = inhibition) in assay [3] was 15.1%. The compound also gave a growth, % of control in assay [4] of 9.76%. Further, the cell viability, % of control (lower = more cytotoxic) in assay [5] was determined as 164%. This compound also came in with a viability (% of control) in assay [6] of 13.5%. For the same compound, the Potency entry in assay [7] and in assay [8] was “inactive” throughout. Also, the Potency in assay [9] was 1.48 µM (active). Moreover, the result in [14] was inactive.
`NC(N)=Nc1nc(CSCCC(N)=NS(N)(=O)=O)cs1` came in with a parasite growth, % of DMSO control in assay [1] of 74.6%. This compound yielded a parasite growth remaining, % of DMSO control (lower = more inhibition) in [2] of 98.2%. Further, in assay [3], the parasite growth, % of control (lower = inhibition) turned out to be 84.9%. The compound further returned a growth, % of control in assay [4] of 92.7%. In addition, in assay [5], the cell viability, % of control (lower = more cytotoxic) was 171%. The compound further showed a viability (% of control) in [6] of 50.4%. Further, the Potency entry in [7] was “inactive”. Further, the Potency in [13] was 11.8 µM (active); in assay [9] it was 18.7 µM (active).
